The record followed here is PubChem BioAssay (Tox21).

Values joined by “and” are separate entries in the source; they are usually repeats but may differ in a detail not shown here. Identical values can stand only once. Results filed as inconclusive are left out. More than one record can exist for a structure, and the calls need not agree. Active and inactive are the calls of the source. Unless noted, calls come from the whole dose curve.

A short description of test [1]: qHTS assay to identify small molecule agonists of the sonic hedgehog signaling (Shh) pathway (AID 1259368).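 Note: NIH/3T3-derived 3T3Gli1-Luc cells carrying a stable Gli1-driven firefly luciferase reporter; series mostly up to about 92 µM; nearly all actives have a fitted effect of over 15% in size.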 The gist of the method:
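Quantitative high-throughput format using a Gli1-driven firefly luciferase reporter line derived from NIH/3T3 cells. After a 24 hr compound treatment at 37 C and 5% CO2, luminescence reported Gli1 response element activity.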

The nature of test [2]: qHTS assay to identify small molecule antagonists of the sonic hedgehog signaling (Shh) pathway (AID 1259369). Note: nearly all actives have a fitted effect of over 45% in size. Note: potency is the fitted concentration of half-maximal effect. In a few lines: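 Stable Gli1-Luc reporter NIH/3T3 clone; quantitative HTS in stimulated mode with conditioned medium. Luminescence measured after 24hr compound treatment at 37 C.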
(In qHTS, concentration-response curves come from the screen itself.)

A short description of test [3]: qHTS assay to identify small molecule agonists of the androgen receptor (AR) signaling pathway in the presence of an antagonist - cell viability counter screen (AID 1259379; active = well fitted curve in the direction sought with a large enough effect in the repeat runs; an effect the other way counts as inactive or inconclusive;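 note: MDA-kb2 human breast cancer cells carrying an MMTV luciferase reporter; series mostly up to about 92 µM; nearly all actives have a fitted effect of over 25% in size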). The gist of the method: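 Nilutamide-containing (3.0uM final) MDA-kb2 cultures, 3,000 cells/well, were treated with compounds across 15 concentrations. After 16 hr at 37C with no CO2, cell viability was determined by CellTiter-Fluor fluorescence in the luciferase assay wells.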

Test [4] is described as follows: qHTS assay to identify small molecule agonists of the estrogen receptor beta (ER-beta) signaling pathway - cell viability counter screen (AID 1259380; active = well fitted curve in the direction sought with a large enough effect in the repeat runs; an effect the other way counts as inactive or inconclusive; note: nearly all actives have a fitted effect of over 30% in size). The gist of the method:
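Steps: plate ER-beta-UAS-bla HEK293T cells, rest 6 hr; add compounds in DMSO; incubate 16 hr at 37C, 5% CO2; add FRET substrate 2 hr; add CellTiter-Glo, wait 30 min at room temperature; read luminescence.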

Test [5] can be described thus: qHTS assay to identify small molecule antagonists of the estrogen receptor beta (ER-beta) signaling pathway - cell viability counter screen (AID 1259382; active = well fitted curve in the direction sought with a large enough effect in the repeat runs; an effect the other way counts as inactive or inconclusive; note: series mostly up to about 92 µM; nearly all actives have a fitted effect of over 55% in size). The gist of the method:
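Viability is scored by CellTiter-Glo luminescence (30 min, room temperature) in ER-beta-UAS-bla HEK293T wells already read for reporter fluorescence. Compound exposure lasts 16 hr at 37C alongside 1nM 17-beta-estradiol in charcoal-stripped serum medium.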

Test [6] in a line: qHTS assay to identify small molecule agonists or antagonists of the thyroid stimulating hormone receptor (TSHR) signaling pathway - wild type cell line counter screen (AID 1259384). The gist of the method: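 Wild-type Hek293 cells, 800/well, 18 h at 37C, then compound with Ro20-1724 for 30 min RT. cAMP by HTRF (cAMP-d2/anti-cAMP cryptate), 1 h RT, fluorescence read. 15 concentrations, triplicates.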

The target in test [7] is Estrogen receptor (Homo sapiens) (UniProt P03372). Description: qHTS assay to identify small molecule agonists of the estrogen receptor alpha (ER-alpha) signaling pathway in the presence of an antagonist (AID 1259383). Note: top concentration of the series differs between compounds; nearly all actives have a fitted effect of over 15% in size. The gist of the method: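 Readout was ERE-driven luciferase luminescence in VM7Luc4E2 cells, which express full-length ER-alpha endogenously. Compounds were tested at 15 concentrations for 22hr alongside 10.0nM ICI-182,780 (final concentration).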

The target in test [8] is Androgen receptor (Homo sapiens) (UniProt P10275). Description: qHTS assay to identify small molecule agonists of the androgen receptor (AR) signaling pathway in the presence of an antagonist (AID 1259381). Note: nearly all actives have a fitted effect of over 15% in size. Note: potency is the fitted concentration of half-maximal effect. The gist of the method:
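Reporter-gene luminescence from MDA-kb2 cells exposed 16hr at 37C (0% CO2) to 15-point compound titrations with 3.0uM final nilutamide as AR antagonist.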

Test [9] concerns the target Estrogen receptor beta (Homo sapiens) (UniProt Q92731). Nature of the test: qHTS assay to identify small molecule agonists of the estrogen receptor beta (ER-beta) signaling pathway (AID 1259377; active = well fitted activation curve with a large enough effect in the signal ratio in the repeat runs, not every such curve was filed as active; the % refers to the signal ratio). In a few lines: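 HEK293T ER-beta-UAS-bla; 2% charcoal-stripped FBS; cells pre-incubated 6 hr, compound 16 hr, 37C/5% CO2; LiveBLAzer B/G FRET substrate 2 h RT; fluorescence intensity read.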

The target is the same in test [10]. Nature of the test: qHTS assay to identify small molecule antagonists of the estrogen receptor beta (ER-beta) signaling pathway (AID 1259378; active = well fitted inhibition curve with a large enough effect in the signal ratio in the repeat runs, not every such curve was filed as active; the % refers to the signal ratio). The gist of the method: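 ER-beta-UAS-bla HEK293T cells in 2% charcoal-stripped FBS medium treated with compound plus 1nM final 17-beta-estradiol for 16 hr at 37C. Beta-lactamase reporter read by FRET substrate fluorescence after 2 hours at room temperature.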
% is set by controls: 0 for no effect and ±100 for the full control effect.

Estrogen receptor (Homo sapiens), sequence (P03372 whole entry, looked up): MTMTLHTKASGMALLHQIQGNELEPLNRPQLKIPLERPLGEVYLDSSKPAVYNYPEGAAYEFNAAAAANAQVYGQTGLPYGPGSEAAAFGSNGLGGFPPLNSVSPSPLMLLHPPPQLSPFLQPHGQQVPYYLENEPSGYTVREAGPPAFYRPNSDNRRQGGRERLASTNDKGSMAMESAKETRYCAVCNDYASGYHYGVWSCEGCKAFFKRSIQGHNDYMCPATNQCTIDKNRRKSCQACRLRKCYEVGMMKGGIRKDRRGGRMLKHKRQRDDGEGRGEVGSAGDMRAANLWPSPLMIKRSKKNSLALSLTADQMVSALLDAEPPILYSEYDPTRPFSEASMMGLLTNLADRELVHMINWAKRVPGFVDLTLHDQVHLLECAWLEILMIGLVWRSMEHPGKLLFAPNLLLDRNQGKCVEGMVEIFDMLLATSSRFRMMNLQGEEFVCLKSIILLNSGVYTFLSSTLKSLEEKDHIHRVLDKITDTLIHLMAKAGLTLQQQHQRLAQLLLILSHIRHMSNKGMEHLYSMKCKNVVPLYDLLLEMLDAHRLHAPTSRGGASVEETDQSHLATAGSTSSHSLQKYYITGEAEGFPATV
Estrogen receptor beta (Homo sapiens), sequence (Q92731 whole entry, looked up): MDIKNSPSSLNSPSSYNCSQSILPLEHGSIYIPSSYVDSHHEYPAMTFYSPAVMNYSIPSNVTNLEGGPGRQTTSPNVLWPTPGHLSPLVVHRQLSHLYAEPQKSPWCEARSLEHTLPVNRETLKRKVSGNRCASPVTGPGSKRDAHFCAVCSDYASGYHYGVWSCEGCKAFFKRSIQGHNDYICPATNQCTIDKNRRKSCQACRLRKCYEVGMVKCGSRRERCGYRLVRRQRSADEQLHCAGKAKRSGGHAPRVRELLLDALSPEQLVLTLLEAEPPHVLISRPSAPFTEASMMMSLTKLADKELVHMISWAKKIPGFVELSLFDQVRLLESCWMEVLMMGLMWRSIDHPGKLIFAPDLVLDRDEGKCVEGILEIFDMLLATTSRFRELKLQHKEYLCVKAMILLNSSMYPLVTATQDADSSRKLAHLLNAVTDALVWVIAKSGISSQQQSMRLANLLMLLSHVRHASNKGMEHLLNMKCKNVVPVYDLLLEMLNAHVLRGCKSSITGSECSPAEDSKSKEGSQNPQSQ
Androgen receptor (Homo sapiens), sequence (P10275 whole entry, looked up): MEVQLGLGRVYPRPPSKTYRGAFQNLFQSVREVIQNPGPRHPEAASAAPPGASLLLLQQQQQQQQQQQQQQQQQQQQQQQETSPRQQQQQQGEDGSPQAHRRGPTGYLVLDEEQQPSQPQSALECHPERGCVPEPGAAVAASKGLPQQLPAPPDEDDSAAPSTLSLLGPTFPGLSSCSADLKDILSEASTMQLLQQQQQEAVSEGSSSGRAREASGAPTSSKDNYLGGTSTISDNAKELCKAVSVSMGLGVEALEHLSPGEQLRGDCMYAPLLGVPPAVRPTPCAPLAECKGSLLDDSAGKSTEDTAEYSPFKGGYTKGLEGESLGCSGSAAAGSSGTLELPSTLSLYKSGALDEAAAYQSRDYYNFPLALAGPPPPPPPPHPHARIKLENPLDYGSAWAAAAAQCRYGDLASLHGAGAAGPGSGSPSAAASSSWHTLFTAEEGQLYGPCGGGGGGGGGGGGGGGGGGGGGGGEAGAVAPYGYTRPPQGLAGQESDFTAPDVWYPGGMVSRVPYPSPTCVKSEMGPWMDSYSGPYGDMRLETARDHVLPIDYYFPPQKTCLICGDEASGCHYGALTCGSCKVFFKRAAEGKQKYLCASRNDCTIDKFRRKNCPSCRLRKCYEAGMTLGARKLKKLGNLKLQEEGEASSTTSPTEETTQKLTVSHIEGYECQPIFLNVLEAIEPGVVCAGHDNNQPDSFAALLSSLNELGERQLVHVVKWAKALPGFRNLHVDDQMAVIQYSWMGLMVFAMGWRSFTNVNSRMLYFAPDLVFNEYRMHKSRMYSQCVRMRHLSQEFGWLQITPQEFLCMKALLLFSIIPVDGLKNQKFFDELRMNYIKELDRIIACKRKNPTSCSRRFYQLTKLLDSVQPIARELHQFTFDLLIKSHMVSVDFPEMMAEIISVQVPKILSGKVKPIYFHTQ

As for `C1OCOCO1`, the compound was classed as inactive in test [1] and in test [6]. In addition, the Potency result in test [2], in test [3], in [4] and in [5] was “inactive” each time.
As for `Cc1c(O)cccc1O`, the compound was classed as inactive in test [1]. The Potency in [2] was 14 µM (active). Besides, the Potency result in [3], in test [4], in test [5] and in test [7] was “inactive” each time.
As for `Cn1cc(S(C)=O)c(=O)c2ccc(F)cc21` (stereo not given), the compound was classed as inactive in [1] and in test [6]. The Potency result in test [2], in test [3], in test [4], in test [5] and in [7] was “inactive” each time.
As for `C=COCC1CCC(CO)CC1` (stereo not given), the call in [1] and in [6] was inactive. The Potency entry in test [2], in [3], in test [4], in [5] and in test [7] was “inactive” throughout.
Regarding `O=C(c1ccccc1)C1CCCCC1`, the compound was classed as inactive in [1] and in test [6]. Besides, the Potency result in [2], in test [3], in test [4], in [8], in [5] and in test [7] was “inactive” each time.
Consider `Cc1sccc1Br`, for which the compound was classed as inactive in test [1] and in [6]. The Potency result in [2], in test [3], in test [4], in test [5] and in test [7] was “inactive” in each case.
As for `C[N+](C)(C)CC(O)CC(=O)[O-]` (stereo not given), the compound was called inactive in [1] and in test [6]. Besides, the Potency result in test [2], in test [3], in test [4] and in test [5] was “inactive” throughout.
With `CCCCC/C=C\CCC=O`, the call in [1] and in test [6] was inactive. Also, the Potency entry in [2], in [3], in [4], in [5] and in [7] was “inactive” each time.
For `NC(=O)COCCN1CCN(C(c2ccccc2)c2ccc(Cl)cc2)CC1` (stereo not given), the call in test [1] and in test [6] was inactive. The Potency result in [2], in [3], in [4], in test [8] and in [7] was “inactive” throughout.
For `CO[Si](CCCOCC1CO1)(OC)OC` (stereo not given), the compound was classed as inactive in test [1]. Moreover, the Potency entry in [2], in test [3], in test [4], in test [5] and in [7] was “inactive” in each case.
With `COc1ccc2c(c1)c(CC(=O)OCC(=O)O)c(C)n2C(=O)c1ccc(Cl)cc1`, the result in [1] and in test [6] was inactive. The Potency result in test [2], in test [3], in test [4] and in test [8] was “inactive” each time.
For `COc1ccc2c(c1)CCCC2=O`, the result in test [1] was inactive. Also, the Potency result in test [2], in [3], in test [4], in test [5] and in [7] was “inactive” throughout.
For the compound `N[C@H](C(=O)O)c1ccc(O)cc1`, in test [1], the activity change is -0.267% [at 18.9 µM] (inactive). For the same compound, in [2], the Potency result was “inactive”. Further, the activity change, negative = cytotoxicity is 0.253% [at 19 µM] (inactive) in test [3], 9.39% [at 19 µM] (inactive) in test [4] and 3.71% [at 19 µM] (inactive) in test [5]. Further, in [7], the activation was 0.585% [at 19 µM] (inactive). For the same compound, the cAMP activity change in test [6] is 3.37% [at 18.9 µM] (inactive).
`C[N+](C)(C)CCCCCC[N+](C)(C)C`: in test [1], the result was inactive. Further, the Potency entry in test [2], in [3], in [4] and in test [5] was “inactive” in each case.
For the compound `C[C@@H]1CCN(C(=O)[C@H](CCCN=C(N)N)NS(=O)(=O)c2cccc3c2NC[C@H](C)C3)[C@@H](C(=O)O)C1`, the compound was classed as inactive in test [1] and in [6]. In addition, the Potency entry in test [2], in test [3], in test [4], in test [5] and in [7] was “inactive” throughout.
For `CCCCCOC(=O)CCCCC`, the compound was classed as inactive in test [1]. In addition, the Potency entry in test [2], in test [3], in [4], in test [5] and in test [7] was “inactive” in each case.
With `CCOC(=O)CC(C)=O`, the outcome in test [1] and in test [6] was inactive. Also, the Potency result in test [2], in [3], in [4] and in test [5] was “inactive” throughout.
Consider `OCCOc1ccc(OCCO)cc1`, for which the outcome in test [1] and in [6] was inactive. Further, the Potency result in test [2], in test [3], in test [4], in [5] and in test [7] was “inactive” each time.
For `CCCc1cc(C(N)=S)ccn1`, the compound was classed as inactive in test [1] and in test [6]. For the same compound, the Potency entry in test [2], in [3], in [4], in test [5] and in test [7] was “inactive” in each case.
`CO[C@]12C[C@@H](COC(=O)c3cncc(Br)c3)CN(C)[C@@H]1Cc1cn(C)c3cccc2c13`: the result in test [1] and in [6] was inactive. Moreover, the Potency result in test [2], in test [4], in [8] and in [5] was “inactive” each time.
In the case of `C=C(C)C(=O)OCCCCCCCC(C)C`, the result in test [1], in test [9], in test [10] and in test [6] was inactive. Besides, the Potency result in [3], in [4], in test [8] and in test [7] was “inactive” in each case.
`C=CCS(=O)(=O)O`: the outcome in test [1] and in test [6] was inactive. For the same compound, the Potency entry in test [2], in [3], in [5] and in [7] was “inactive” in each case.
For the compound `CC(C)NC(=O)NC(C)C`, the call in test [1], in test [9] and in [6] was inactive. Besides, the Potency result in [3], in test [4], in test [8], in test [5] and in test [7] was “inactive” throughout.
With `CC(C)(c1ccc(O)cc1)c1ccc(O)cc1`, the call in test [1] and in test [6] was inactive. Also, the Potency in test [2] is 38.1 µM (active) and 19.7 µM (active); in [8], “inactive and 27.8 µM (active)”. For the same compound, the Potency entry in [3] and in [5] was “inactive” in each case.
Consider `N=C(N)c1ccc2cc(OC(=O)c3ccc(N=C(N)N)cc3)ccc2c1`, for which, in [1], the compound was classed as inactive. Besides, the Potency result in test [2], in test [3], in test [8], in test [5] and in test [7] was “inactive” in each case.
For the compound `CC(C)(O)C#CC(C)(C)O`, the result in [1] and in test [6] was inactive. In addition, the Potency result in test [3], in [5] and in test [7] was “inactive” throughout.
Regarding `CC/C=C\CC/C=C/CO`, the compound was classed as inactive in [1]. The Potency result in test [2], in [3] and in [5] was “inactive” in each case.
On to `NS(=O)(=O)c1cc(C(=O)O)cc(N2CCCC2)c1Oc1ccccc1`, for which the outcome in test [1] and in [6] was inactive. For the same compound, the Potency result in [2], in [3], in test [5] and in test [7] was “inactive” in each case.
For the compound `COC(=O)c1ccc(C)cc1C1=NC(C)(C(C)C)C(=O)N1` (stereo not given), the Potency entry in test [2], in [3] and in [4] was “inactive” each time. Also, the outcome in test [9] and in test [10] was inactive.
Regarding `Nc1c2c(nc3ccccc13)CCCC2O` (stereo not given), the outcome in test [1], in test [9], in test [10] and in [6] was inactive. Moreover, the Potency entry in test [3], in test [4], in [5] and in [7] was “inactive” each time.
In the case of `CC(=O)CC(C)(C)C1CCCCC1`, the Potency entry in test [2], in test [3], in test [4], in test [5] and in test [7] was “inactive” throughout. For the same compound, the result in [9] and in test [10] was inactive.
Regarding `CC(=O)c1ccccc1O`, the call in [1] and in test [6] was inactive. Also, the Potency entry in test [2], in [3], in [5] and in [7] was “inactive” each time.
With `Cc1cc(O)cc2c1O[C@](C)(CCC[C@H](C)CCC[C@H](C)CCCC(C)C)CC2`, the compound was classed as inactive in [1] and in [6]. Besides, the Potency result in [2], in test [3], in [5] and in test [7] was “inactive” each time.
Consider `CCCCNC(=O)NCCCC`, for which the outcome in test [1] and in [6] was inactive. Further, the Potency result in test [2], in test [3], in test [8], in test [5] and in [7] was “inactive” each time.
For the compound `CCc1nccnc1CC`, the activity change in test [1] is 0.457% [at 18.9 µM] (inactive). Moreover, the Potency entry in test [2] is “inactive”. The activity change, negative = cytotoxicity was 1.15% [at 19 µM] (inactive) in test [3] and 15.2% [at 19 µM] (inactive) in [5]. The activation in test [7] was -0.0927% [at 19 µM] (inactive). The cAMP activity change in test [6] was -3.22% [at 18.9 µM] (inactive).
For the compound `C=C[Si](OC(=C)C)(OC(=C)C)OC(=C)C`, the call in test [1], in test [9] and in [6] was inactive. Besides, the Potency entry in [3], in [4] and in test [7] was “inactive” in each case.
